# Measured values taken from the supplement of paper PMC9262897, “Low-cost anti-mycobacterial drug discovery using engineered E. coli” (Nature Communications, 2022).
# Counter-ions that a name gives are not always drawn. ± gives the standard deviation of the averaged measurements.
# System: E. coli TESEC Mtb DapB
# Assay: growth (OD600 after 10 h); higher = more growth (less inhibition)
# Settings: arabinose induction (level): Low; compound 0.1 mM; raw OD600 reference: median of DMSO wells 0.227, cell-free background 0.041
# Description: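 TESEC E. coli strains in which the native enzyme is deleted and replaced by arabinose-inducible Mtb Asd, DapB, CysH or TrpD, each grown in its selective medium. Strains were screened against the Prestwick library at 0.1 mM and 1% DMSO in 384-well format at low and high arabinose induction. Growth is read as OD600 after 10 h in triplicate.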
row,Structure (SMILES),growth
1,CC1(C)O[C@@H]2C[C@H]3[C@@H]4C[C@H](F)C5=CC(=O)C=C[C@]5(C)[C@@]4(F)[C@@H](O)C[C@]3(C)[C@]2(C(=O)CO)O1 [Fluocinolone acetonide],0.239 ± 0.039
2,O=C1CC[C@@H](C(=O)N2CSC[C@H]2C(=O)O)N1 [Pidotimod],0.235 ± 0.037
3,Cc1cc(NS(=O)(=O)c2ccc(N)cc2)no1 [Sulfamethoxazole],0.205 ± 0.024
4,"CN(Cc1cnc2nc(N)nc(N)c2n1)c1ccc(C(=O)N[C@@H](CCC(=O)O)C(=O)O)cc1 (racemic) [Amethopterin (R,S)]",0.204 ± 0.022
5,CN(C)CCCN1c2ccccc2CCc2ccc(Cl)cc21 [Clomipramine hydrochloride],0.0467 ± 0.00083
6,CN1CCN2c3ccccc3Cc3ccccc3C2C1 (stereo unspecified) [Mianserine hydrochloride],0.243 ± 0.03
7,CCCN(CCC)C(=O)C(CCC(=O)O)NC(=O)c1ccccc1 (stereo unspecified) [Proglumide],0.246 ± 0.019
8,CCCCOc1ccc(CC(=O)NO)cc1 [Bufexamac],0.222 ± 0.088
9,CC(C)CC(=O)N[C@H](C(=O)N[C@H](C(=O)N[C@@H](CC(C)C)[C@@H](O)CC(=O)N[C@@H](C)C(=O)N[C@@H](CC(C)C)[C@@H](O)CC(=O)O)C(C)C)C(C)C [Pepstatin A],0.246 ± 0.046
10,CO[C@@]1(NC(=O)C2SC(=C(C(N)=O)C(=O)O)S2)C(=O)N2C(C(=O)O)=C(CSc3nnnn3C)CS[C@@H]21 (stereo partly specified) [Cefotetan],0.0511 ± 0.01
11,CC[N+](CC)(CC)CCC(O)(c1ccccc1)C1CCCCC1 (stereo unspecified) [Tridihexethyl chloride],0.233 ± 0.037
